The values below come from the OligoGym collection.
Further: reference of the scale not given here.

The first experiment has as its target FNBP1L. Kind of experiment: pooled miR-30 sensor sort-seq; sequence = guide strand. The note with it: shRNA.
On to TTGTCTAAGCTGTCGAACTGAT, for which the sensor-assay potency score (higher = more potent) is -0.84.
The same measure, in the same setting: for TAATTCACCATACACTCTGTGC the value was -0.622.
Same read-out and setting: as for TAACTTTGCGTTCTGAGTCAGC, the figure is -0.716; as for TTCATCATCAAACTCATTGTGG, 0.113.
TAAGCTGTCGAACTGATCCCAC gave a sensor-assay potency score (higher = more potent) of 0.0926.
On the same count and under the same terms, as for TTCTGCTACAACTTCTCGCTGT, the figure is 0.673; as for TTTCTCTAGAGTTACATCTATG, -0.933.
On the same count and under the same terms, as for TATGATTCAAATAACACTGGGA, the figure is 0.483.
The same measure, in the same setting: for TAATGTAGAGAACTTCACCTTC the value was -0.0833.
Take TGACTTTTGACAATAGTCCTTT: the sensor-assay potency score (higher = more potent) is -0.217.

The target of a further experiment is FNBP1. The experiment is described as above. The conditions noted are these: shRNA.
In turn, TTTCTGGGTCTCTACTCGCAGT registered a sensor-assay potency score (higher = more potent) of -1.12.
The same measure, in the same setting: as for TATACTTGTATTCTTCTTCCTC, the figure is 0.713; as for TTTACTAGATTCAAGCTGCTTC, 0.524; as for TTTATTTAACTCATCGACTTTC, -0.243.
On the same count and under the same terms, for ATCTCTTTGATCCATCTCCTTC the value was -0.792; for TTTGGTGACGTATTTGAGCTTG, 0.00299.
Same read-out and setting: as for TAACTCATCGACTTTCTGCTGC, the figure is 0.71; as for TTTATAAGCTTCTATTACCAGC, -0.679; as for TAAGCTTCTATTACCAGCTGTG, 0.175.
In the case of TAGAATTAGTGCAACACACATA, the sensor-assay potency score (higher = more potent) is -0.218.

In the next experiment the target is FNDC5. Described as above. The conditions noted are these: shRNA.
For the sequence TTCCTAAATAAATTGGACCAGT, the sensor-assay potency score (higher = more potent) is -0.788.
Regarding TTTTTCCTTGTTGTTATTGGGT, the sensor-assay potency score (higher = more potent) is -0.666.
On the same count and under the same terms, for TTGGTCTGAAAGACACAGCTTG the value was -0.175; for TTGTCCAAGCTAGCATTTCTGA, -1.26.
As for TTGATGATGTCATACTGGCGGC, the sensor-assay potency score (higher = more potent) is -0.843.
TTGAAGAGCACAGGCTCGCTGG came in with a sensor-assay potency score (higher = more potent) of -0.67.
On the same count and under the same terms, for TAGCCAGAGCTGCTCTTCCTGT the value was -1.11.
Same read-out and setting: for TTGAGAGCTCTTGTAGACCGGA the value was 0.301; for TTATTGGGTTCATTGTCCTTGA, -0.801; for TTGTAGTGCAGCCTCCTTCATC, -0.884.
Still for that read-out and setting: for TACCTCATCTTTGTTCTTGGAG the value was 0.567; for TTTTCCTTGTTGTTATTGGGTT, -0.634.

In a further experiment the target is FNTB. The experiment is described as above. The note with it: shRNA.
TCCTCCTTCAAATCGCATCTGC had a sensor-assay potency score (higher = more potent) of -0.214.
Turning to TTTGCCTGTTCTATGGACGTGA, the sensor-assay potency score (higher = more potent) was 0.213.
On the same count and under the same terms, for ATCTGTAGCCACTATCTGGGGG the value was -0.8; for TAAACCTTGTCTGACTGGGGAG, -0.535.
The same measure, in the same setting: as for TTGAACTTGTAAGAACTGAAGA, the figure is -0.977; as for TACTTTTGCCTGTTCTATGGAC, -0.547; as for TTAAGCTCCTCAAAACCTGGGA, -0.317.
The same measure, in the same setting: as for TTTTCTTCTACTTTTGCCTGTT, the figure is 0.0828.
